The values below come from PubChem BioAssay.

This test deals with Carbonic anhydrase 2 (Homo sapiens) (UniProt P00918). Kind of test: compounds binding carbonic anhydrase 2 – biochemical, small-molecule microarray, Alexa647-labelled CAII, profiling panel (AID 1122). The note with it: CAII-A647 binding fluorescence, higher = more signal.
`CSCC[C@@H]1NC(=O)CC=C[C@@H](C)COC(=O)[C@H](C)COC1=O` yielded a composite z-score of -0.682.
Take `CC1(C)O[C@H]2O[C@H]([C@H](O)CON=C3[C@H]4CCn5c(=O)n(-c6ccccc6)c(=O)n5[C@H]4[C@H](O)[C@@H]4O[C@H]34)[C@H](O)[C@H]2O1`: the composite z-score is -0.195.
Under `COc1cccc([C@H]2Oc3ccc(OC)cc3C(=NO[C@@H](C)c3cc(-c4c(C)cc(C)cc4C)no3)[C@@H]2O)c1` stands 0.108; under `CC(=O)OC[C@H]1O[C@H](C#CCCc2ccccc2)C=C[C@@H]1OC(C)=O`, 0.376; under `CC(C)=CCCC(C)=CCON=C1C[C@@H](O)[C@@H](O)[C@@H]2[C@@H]3C(=O)N(C4CCCCC4)C(=O)[C@@H]3CC[C@H]12`, 0.106.
With `COC(=O)[C@H](C)NC(=O)CCC1CC(OC(=O)NCc2ccc3c(c2)OCO3)CC2(CCCC(COC(=O)NCCc3ccc(Cl)cc3)O2)O1` (stereo partly specified) the figure was 0.0233; with `COC(=O)[C@H](C)NC(=O)CCC1CC(OC(=O)NCCc2ccc(F)cc2)CC2(CCCC(COC(=O)NCC3CCCCC3)O2)O1` (stereo partly specified), 0.427; with `CCN1C(=O)[C@H]2[C@H]3[C@H](O)[C@H](O)CC(=NO[C@H](C)c4cn([C@H](CO)Cc5ccccc5)nn4)[C@@H]3CC[C@H]2C1=O`, 0.412.
Under `CCN1C(C)=C(C(=O)OC)[C@@H](c2ccccc2)N2C(=O)[C@](O)(C(=O)OC)CC(C(C)=O)=C12` stands -0.174; under `C=CC[C@@H]1C=C[C@H](ON=C(C)CCN2CCCCc3nc(C)c(C)cc32)[C@@H](CO)O1`, 0.226; under `CC(C)=NOC(C)CN1CCCCc2nc(C)c(C)cc21` (stereo unspecified), 0.418.
Turning to `CCOC(=O)[C@H](Cc1ccccc1)NC(=O)CCC1CC(OC(=O)NCCc2ccc(F)cc2)CC2(CCCC(COC(=O)NCCOc3ccccc3)O2)O1` (stereo partly specified), the composite z-score amounted to 0.0403.
Compound `Cc1ccc(S(=O)(=O)N[C@@H]2COC(=O)CC=C[C@@H](C)[C@H](NS(=O)(=O)c3ccc(C)cc3)COC(=O)[C@H](C)NC(=O)CC=C[C@H]2C)cc1` gave a composite z-score of -0.548.
Turning to `CCOC(=O)CCN1C(=O)[C@H]2[C@H]3[C@H](O)[C@H](O)CC(=NOCC(C)C)[C@@H]3CC[C@H]2C1=O`, the composite z-score was -0.52.
Under `CC(=O)OC[C@H]1O[C@H](CCON=C(C)CCN2CCCc3nc(C)c(C)cc32)C=C[C@@H]1OC(C)=O` stands 0.416; under `Cc1cc2c(nc1C)CCCCN2CC(O)CN1CCCc2nc(-c3ccc(Br)cc3)ccc21` (stereo unspecified), 0.493.
With `CC(C)(C)N1C(=O)[C@H]2[C@@H]3C(=CC[C@H]2C1=O)C(=O)[C@H]1O[C@H]1[C@H]3O` the figure was -0.444.
On to `CC(CCN1CCCc2nc(C)c(C)cc21)=NOC[C@@H](C)[C@H](OCc1ccccc1)C(C)C`, for which the composite z-score is -0.358.
With `CON=C(C)CCC(=O)OC[C@H]1O[C@H](C#Cc2ccccc2)C=C[C@@H]1Oc1ccc(C)cc1` the figure was 0.263.
`C[C@@H]1CC[C@@H](C(=O)O)N[C@H]1c1cccc(N2CCOCC2)c1` showed a composite z-score of 0.295.
With `O=C1C2=CC[C@H]3C(=O)N(C4CCCCC4)C(=O)[C@H]3[C@H]2[C@H](O)[C@@H]2O[C@H]12` the figure was 0.335; with `CCOC(=O)[C@H](Cc1ccccc1)NC(=O)CCC1CC(OC(=O)NCCc2ccc(F)cc2)CC2(CCCC(COC(=O)NCc3cccc(C(F)(F)F)c3)O2)O1` (stereo partly specified), 0.499; with `O=C1[C@H]2[C@H]3[C@H](O)[C@H](O)CC(=NO[C@@H]4O[C@H](CO)[C@@H](O)[C@H](O)[C@H]4O)[C@H]3CC[C@H]2C(=O)N1C[C@@H]1CCCO1`, -0.408.
Under `CC(CCC(=O)OC[C@H]1O[C@H](C#Cc2ccccc2)C=C[C@@H]1Oc1ccc(C)cc1)=NOC[C@@H](C)[C@H](OCc1ccccc1)C(C)C` stands -0.0949; under `C[C@@H]1CC[C@H]2C(=O)OC(Cc3ccccc3)CN2[C@H]1c1ccc(Br)cc1` (stereo partly specified), 0.186.
With `COC(=O)CC=C[C@@H](C)[C@@H](C=NOC[C@@H](O)COCc1ccco1)OC` the figure was -0.134; with `CCc1cc2c(nc1CC)CCN(CCC(C)=NOC[C@@H](C)[C@H](OCc1ccccc1)C(C)C)C2`, -0.25.
The compound `O=C1C2=CC[C@H]3C(=O)N(C[C@@H]4CCCO4)C(=O)[C@H]3[C@H]2[C@H](O)[C@@H]2O[C@H]12` displayed a composite z-score of -0.145.
`CCOC(=O)CCN1C(=O)[C@H]2[C@H]3[C@H](O)[C@H](O)CC(=NNC(=O)OCC)[C@H]3CC[C@H]2C1=O` came in with a composite z-score of 0.505.
With `COc1ccc2c(c1)O[C@@H](c1cccc(C(F)(F)F)c1)[C@H](O)C2=O` the figure was 0.0122; with `COC(=O)CC=C[C@@H](C)[C@@H](C=NOC(C)CN1CCCCc2nc(C)c(C)cc21)NS(=O)(=O)c1ccc(C)cc1` (stereo partly specified), -0.277; with `CCOC(=O)[C@H](Cc1ccccc1)NC(=O)CCC1CC(OC(=O)NCc2cccc3ccccc23)CC2(CCCC(COC(=O)NCCc3ccccc3OC)O2)O1` (stereo partly specified), 0.224.
Under `O=C1C=C[C@@H](O)[C@@H]2[C@@H]3C(=O)N(c4cccc(Oc5ccccc5)c4)C(=O)[C@@H]3CC[C@@H]12` stands -0.0169; under `O=C1C=C[C@@H](O)[C@@H]2[C@@H]3C(=O)N(Cc4ccccc4)C(=O)[C@@H]3CC[C@@H]12`, -0.0331.
Under `COC(=O)[C@H](C)NC(=O)CCC1CC(OC(=O)NCc2ccc3c(c2)OCO3)CC2(CCCC(COC(=O)NCc3ccccc3)O2)O1` (stereo partly specified) stands 0.192; under `COc1ccc(COC(=O)NN=C2C[C@@H](O)[C@@H](O)[C@@H]3[C@@H]4C(=O)N(C(C)(C)C)C(=O)[C@@H]4CC[C@@H]23)cc1`, 0.346.
